We go through 8 compounds from PubChem BioAssay.

The nature of experiment [1]: adipocyte viability effects, profiling panel, cell-based, 3T3-L1 adipocytes, calcein-AM fluorescence, 48 h, basal (AID 1163). As to conditions: 3T3-L1 adipocytes viability, higher = more signal.
Experiment [2] can be described thus: HepG2 cell viability effects, profiling panel, calcein-AM fluorescence, 48 h, basal (AID 1164). The settings on record: higher = more signal.
The nature of experiment [3]: MM1S cell viability effects, profiling panel, calcein-AM fluorescence, 48 h, basal (AID 1165).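 Note: viability of MM1S multiple myeloma cells under basal unstimulated conditions.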 The settings on record: higher = more signal.
The nature of experiment [4]: basal RPMI8226 viability, no added stimulus, profiling panel, cell-based, calcein-AM fluorescence, 48 h, PK04 Diversity Set (AID 1166).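 Note: cells grown under basal conditions without added stimulus.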 The settings on record: RPMI8226 myeloma viability, higher = more signal.
A short description of experiment [5]: basal HepG2 mitochondrial membrane potential changes, profiling panel, cell-based, JC-1 fluorescence, 24 h, 100 nL compound (AID 1167). The settings on record: higher = more signal.
A short description of experiment [6]: basal 3T3-L1 adipocyte mitochondrial potential changes, profiling panel, cell-based, JC-1 fluorescence, 3T3-L1 adipocytes, 24 h, 100 nL compound (AID 1168). The settings on record: JC-1 mitochondrial fluorescence, higher = more signal, called active from +8 up or from −8 down.
A short description of experiment [7]: basal RPMI8226 mitochondrial membrane potential changes, profiling panel, cell-based, JC-1 fluorescence, 24 h, 100 nL compound (AID 1169). The settings on record: RPMI8226 myeloma, JC-1 mitochondrial potential fluorescence, higher = more signal.
The nature of experiment [8]: basal MM1S mitochondrial membrane potential changes, profiling panel, cell-based, JC-1 fluorescence, 24 h, 100 nL compound (AID 1170). The settings on record: higher = more signal.
Experiment [9] in a line: A549 lung cancer cell viability effects, profiling panel, resazurin fluorescence, 24 h, PK04 Diversity Set (AID 1171). As to conditions: higher = more signal, called active from +8 up or from −8 down. For orientation: The colour change of resazurin is a common sign of viable cells or microbes.
Experiment [10] in a line: HepG2 liver cancer cell viability effects, profiling panel, resazurin fluorescence, 24 h, PK04 Diversity Set (AID 1172). As to conditions: higher = more signal.
Experiment [11] is described as follows: basal S. cerevisiae growth modulation, no modifier, primary screen, OD600, strain BY4716, 24 h, basal condition (AID 1173). The settings on record: OD600, 24 h, higher = more signal, called active from +8 up or from −8 down.
A short description of experiment [12]: MM1S myeloma cell viability, profiling panel, resazurin fluorescence, basal, 24 h, PK04 Diversity Set (AID 1174).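 Note: MM1S multiple myeloma cell line.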 The settings on record: higher = more signal, called active from +8 up or from −8 down.
The target of experiment [13] is Dihydroorotate dehydrogenase (quinone), mitochondrial (Plasmodium falciparum (isolate 3D7)) (UniProt Q08210). Description: PfDHODH enzyme inhibitors, primary screen, biochemical, C-terminal His tag, absorbance 600 nm (AID 1175).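 Note: recombinant parasite enzyme with a five histidine tag at its C terminus.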 As to conditions: DCIP absorbance 600 nm, higher = more signal, called active from +8 up or from −8 down.
Experiment [14] is described as follows: S. cerevisiae RM11-1a growth modifiers, primary screen, strain RM11-1a, OD600, basal, 24 h (AID 1177).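 Note: cultures grown under basal conditions with no added stressor.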 As to conditions: OD600, 24 h, higher = more signal, called active from +8 up or from −8 down.
Experiment [15] is described as follows: E. coli acrAB mutant growth effects, primary screen, E. coli filamentation inducers, strain DRC39, OD650, 24 h (AID 1178).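 Note: growth measured as culture turbidity by optical density at 650 nm.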 As to conditions: higher = more signal, called active from +8 up or from −8 down.
Experiment [16] can be described thus: E. coli acrAB mutant growth effects, primary screen, E. coli filamentation inducers, strain DRC39, OD650, 48 h (AID 1179).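 Note: screen aims at cell division blockers that make cells filament.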 As to conditions: E. coli DRC39 delta-acrAB growth, higher = more signal, called active from +8 up or from −8 down.
A short description of experiment [17]: RPMI8226 myeloma cell viability, profiling panel, resazurin fluorescence, basal, 24 h, PK04 Diversity Set (AID 1180).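 Note: RPMI8826 multiple myeloma cell line at 5000 cells per well.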 As to conditions: higher = more signal.
The target of experiment [18] is E3 ubiquitin-protein ligase XIAP (Homo sapiens) (UniProt P98170). Description: XIAP binders, primary screen, biophysical, small-molecule microarray, fluorescence 635 nm (AID 1181).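 Note: score merges 667 nm emission and signal to noise over triplicate slides.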 The settings on record: small-molecule microarray binding, higher = more signal.
Experiment [19] concerns XIP peptide (Xip251-270) binding. As to the kind of experiment: small-molecule binders of XIP peptide, primary screen, biochemical, small-molecule microarray, fluorescence 635/667 nm, 0.1 µg/mL protein (AID 1182). As to conditions: fluorescent protein binding, 635 nm, higher = more signal, called active from +8 up or from −8 down.
The test system of the next experiment is XIP peptide (Xip251-270). As to the kind of experiment: small-molecule binders of XIP peptide, primary screen, biochemical, small-molecule microarray, fluorescence 635/667 nm, 0.5 µg/mL protein (AID 1183). As to conditions: small-molecule microarray binding, fluorescence 635 nm; higher = more signal.

Calls of active or inactive are those of the source.

Dihydroorotate dehydrogenase (quinone), mitochondrial (Plasmodium falciparum (isolate 3D7)), sequence (Q08210 whole entry, looked up): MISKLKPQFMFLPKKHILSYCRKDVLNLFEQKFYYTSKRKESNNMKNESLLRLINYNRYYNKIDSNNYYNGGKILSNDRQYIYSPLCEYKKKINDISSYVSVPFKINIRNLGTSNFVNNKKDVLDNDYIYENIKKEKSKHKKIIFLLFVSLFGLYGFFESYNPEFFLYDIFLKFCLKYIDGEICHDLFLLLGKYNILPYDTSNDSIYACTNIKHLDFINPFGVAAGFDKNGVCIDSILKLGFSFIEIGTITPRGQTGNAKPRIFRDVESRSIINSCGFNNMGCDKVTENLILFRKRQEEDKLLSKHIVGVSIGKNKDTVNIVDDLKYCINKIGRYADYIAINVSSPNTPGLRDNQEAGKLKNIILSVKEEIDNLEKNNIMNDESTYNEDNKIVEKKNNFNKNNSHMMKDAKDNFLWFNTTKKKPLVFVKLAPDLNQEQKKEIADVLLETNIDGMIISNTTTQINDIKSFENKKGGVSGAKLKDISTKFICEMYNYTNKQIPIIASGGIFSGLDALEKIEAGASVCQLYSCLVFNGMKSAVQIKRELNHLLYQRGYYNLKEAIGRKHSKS
E3 ubiquitin-protein ligase XIAP (Homo sapiens), sequence (P98170 whole entry, looked up): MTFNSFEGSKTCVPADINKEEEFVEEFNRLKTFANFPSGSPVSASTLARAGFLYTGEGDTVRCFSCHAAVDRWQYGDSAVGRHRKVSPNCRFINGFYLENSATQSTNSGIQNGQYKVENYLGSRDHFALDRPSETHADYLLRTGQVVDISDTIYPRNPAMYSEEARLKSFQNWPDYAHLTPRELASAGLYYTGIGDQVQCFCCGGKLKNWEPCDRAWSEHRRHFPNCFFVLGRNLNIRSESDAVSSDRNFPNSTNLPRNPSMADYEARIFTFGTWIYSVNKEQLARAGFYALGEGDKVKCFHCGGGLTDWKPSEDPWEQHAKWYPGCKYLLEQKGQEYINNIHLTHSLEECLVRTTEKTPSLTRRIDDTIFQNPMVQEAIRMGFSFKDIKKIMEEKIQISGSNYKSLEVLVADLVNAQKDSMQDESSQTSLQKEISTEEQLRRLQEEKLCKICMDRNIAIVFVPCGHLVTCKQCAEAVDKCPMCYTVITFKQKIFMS

Regarding `O=C1O[C@H](c2ccccc2)[C@H](c2ccccc2)N2[C@H]1[C@@H](C(=O)NC[C@H](O)c1ccccc1)[C@]1(C(=O)Nc3ccc(C#CC4(O)CCCCCC4)cc31)[C@H]2c1ccc(O)cc1`, the z-score in experiment [1] was 1.43; in experiment [2] it was -0.641; in experiment [3], -0.804; in [4], -1.62; in experiment [5], -1.71; in experiment [6], -0.947 (inactive). Besides, the z-score in experiment [7] was -0.672; in experiment [8], -0.566; in experiment [9], 0.814 (inactive); in experiment [10], 0.82; in experiment [11] it was -1.55 (inactive); in experiment [12] it was 0.557 (inactive). For the same compound, the z-score in [14] was -0.49 (inactive); in experiment [15], 0.487 (inactive); in experiment [16], 0.972 (inactive); in experiment [17] it was 0.327. The composite z-score was -0.154 (inactive) in experiment [13], -0.141 in experiment [18], 1.05 (inactive) in experiment [19] and 0.444 in the experiment with XIP peptide (Xip251-270).

For `C=C(COC)C(=O)CC[C@@H](OC(=O)c1ccccc1-c1ccccc1C(=O)O)c1cccc(OCCO)c1`, the z-score in [1] was 0.649; in experiment [2], -0.441; in experiment [3] it was -1.99; in [4], -1.43; in experiment [5] it was 0.0537; in experiment [6], 0.469 (inactive). Also, the z-score was -0.0226 in experiment [7]; 1.4 in experiment [8]; 1.2 (inactive) in [9]; 0.417 in [10]; -0.749 (inactive) in experiment [11]; 0.0335 (inactive) in experiment [12]. In addition, the z-score in experiment [14] is 0.291 (inactive); in experiment [15], 1.16 (inactive); in experiment [16], 0.755 (inactive); in experiment [17] it was 0.458. The composite z-score in [13] was -0.733 (inactive); in experiment [18] it was 0.109; in [19], 0.43 (inactive); with XIP peptide (Xip251-270), -0.29.

As for `NC(=O)NCC#Cc1ccc2c(c1)[C@]1(C(=O)N2)[C@H](c2ccc(OCCO)cc2)N2[C@H](c3ccccc3)[C@H](c3ccccc3)OC(=O)[C@H]2[C@@H]1C(=O)Nc1nc2ccccc2s1`, the z-score in experiment [1] is 1.17; in experiment [2], -0.348; in experiment [3] it was -0.285; in experiment [4], 1.55; in experiment [5], -3.12; in experiment [6], 2.65 (inactive). The z-score in experiment [7] was -0.999; in experiment [8], -1.68; in [9], 0.641 (inactive); in experiment [10] it was 0.0219; in experiment [11] it was 1.44 (inactive); in [12] it was 1.33 (inactive). In addition, the z-score in experiment [14] is 3.21 (inactive); in experiment [15], 0.606 (inactive); in experiment [16], 0.681 (inactive); in [17] it was 1.2. Moreover, the composite z-score in experiment [13] was -0.212 (inactive); in [18], -0.0398; in experiment [19], 0.245 (inactive); with XIP peptide (Xip251-270), -0.587.

Take `CCCCC(=C=CC[C@@H](O)c1ccc(OCCO)cc1)C[C@@H](O)c1cc(Cl)cc(Cl)c1O`: the z-score in [1] is 1.37; in [2], 0.652; in experiment [3], -3.38; in experiment [4], -3.4; in experiment [5], -0.376; in experiment [6], 1.43 (inactive). In addition, the z-score in experiment [7] was -0.0474; in [8] it was 0.781; in experiment [9], 2.58 (inactive); in experiment [10] it was 2.12; in experiment [11], -5.94 (inactive); in experiment [12], 0.199 (inactive). The z-score in experiment [14] is -3.1 (inactive); in [15], 3.34 (inactive); in [16], 2.27 (inactive); in [17], 0.285. Also, the composite z-score in [13] is -2.43 (inactive); in experiment [18] it was 0.0394; in experiment [19], 0.925 (inactive); in the experiment with XIP peptide (Xip251-270) it was 0.365.

Regarding `C=CCN1C(=O)[C@]2(O[C@H](CCn3cc([C@H](O)c4ccccc4)nn3)[C@@H]([Si](C)(C)c3ccc(OC)cc3)[C@@H]2C)c2cc(N3CCOC3=O)ccc21`, the z-score in [1] was 3.08; in experiment [2] it was -0.812; in [3], -1.98; in experiment [4], -2.86; in [5] it was 3.15; in [6], 2.62 (inactive). Also, the z-score in experiment [7] is -0.906; in experiment [8], -0.286; in [9], -2.25 (inactive); in experiment [10], -1.22; in experiment [11] it was -0.506 (inactive); in experiment [12], -0.72 (inactive). Moreover, the z-score in [14] is 0.58 (inactive); in experiment [15], 1.84 (inactive); in experiment [16], 1.06 (inactive); in [17] it was -1.23. Further, the composite z-score was -0.175 (inactive) in [13], -0.0721 in experiment [18], 0.865 (inactive) in experiment [19] and -0.0533 in the experiment on XIP peptide (Xip251-270).

With `C=CCC(OC(C)=O)[C@@H]1[C@@H](N(Cc2ccc(-c3ccccc3)cc2)C(=O)c2ccc(-c3ccccc3)cc2)c2cc(OCCCO)ccc2N1C(=O)c1ccc(-c2ccccc2)cc1` (stereo not given in full), the z-score in experiment [1] was 0.948; in experiment [2], 0.623; in [3], 0.787; in experiment [4] it was 0.18; in experiment [5] it was 2.74; in [6] it was 0.111 (inactive). The z-score is -0.176 in experiment [7]; -0.0803 in [8]; 1.4 (inactive) in experiment [9]; 1.46 in [10]; -0.435 (inactive) in [11]; 1.4 (inactive) in experiment [12]. Besides, the z-score in [14] was -0.738 (inactive); in experiment [15] it was 1.34 (inactive); in experiment [16] it was 0.995 (inactive); in [17] it was 0.899. Further, the composite z-score in experiment [13] was 0.169 (inactive); in [18], -0.0102; in experiment [19] it was -0.959 (inactive); with XIP peptide (Xip251-270), -0.58.

For the compound `CC(C)(C)OC(=O)CC[C@@]12N=C(c3ccc(OCCCO)cc3)O[C@@H]1c1ccccc1CN(Cc1ccccc1)C2=O`, the z-score is 1.52 in experiment [1]; -1.46 in [2]; -3.12 in experiment [3]; -4.06 in experiment [4]; 0.528 in experiment [5]; 0.547 (inactive) in experiment [6]. Moreover, the z-score in experiment [7] was -1.2; in experiment [8], -1.07; in experiment [9], -0.624 (inactive); in experiment [10], -0.232; in [11], 1.13 (inactive); in [12], -3.4 (inactive). The z-score in [14] was 3.15 (inactive); in experiment [15], 1.21 (inactive); in experiment [16] it was 0.199 (inactive); in experiment [17], -2.12. Also, the composite z-score in [13] was 0.714 (inactive); in [18] it was 0.286; in experiment [19], -0.127 (inactive); with XIP peptide (Xip251-270), 0.687.

On to `CN(C)CCCC[C@@H]1NC(=O)[C@@H]2C[C@H](C(=O)NCCCCCNC(=O)CS)[C@H](c3cccc(OCCO)c3)N2C1=O`, for which the z-score in experiment [1] was 1.56; in experiment [2] it was -1.33; in experiment [3] it was -0.669; in [4], -0.348; in experiment [5] it was 0.902; in experiment [6] it was 0.533 (inactive). Moreover, the z-score was 0.526 in experiment [7]; 0.249 in experiment [8]; -0.42 (inactive) in experiment [9]; -0.0484 in experiment [10]; -1.86 (inactive) in [11]; 0.78 (inactive) in experiment [12]. Moreover, the z-score in experiment [14] was -2.53 (inactive); in experiment [15] it was 0.431 (inactive); in experiment [16] it was -0.248 (inactive); in experiment [17], 0.608. In addition, the composite z-score in experiment [13] was -1.83 (inactive); in [18] it was -0.135; in [19] it was 0.62 (inactive); with XIP peptide (Xip251-270), -0.351.
